Measurements: PubChem BioAssay (NCI)
The panel holds about 83,000 compounds, 20% with a hit somewhere; the sample as a whole holds those more often.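 Assay: single dose, 48 h. Readout: percent growth (0 = no net growth; negative = cell death). Active: <10.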 Unmarked numbers belong to inactive results. The source made the active and inactive calls.

Key:
Assay in all cases: NCI-60 one-dose screen, 48 h (100 = growth as untreated, 0 = no growth, -100 = all killed)
DU-145 prostate = conditions: 10 µM
K-562 leukemia = conditions: 10 µM
MDA-MB-231 breast = conditions: 10 µM
RXF 393 renal = conditions: 10 µM
SF-268 CNS = conditions: 10 µM
SF-295 CNS = conditions: 10 µM
SF-539 CNS = conditions: 10 µM
UACC-257 melanoma = conditions: 10 µM
M14 melanoma = conditions: 10 µM
HCT-15 colon = conditions: 10 µM
HT29 colon = conditions: 10 µM
SNB-75 CNS = conditions: 10 µM
SNB-19 CNS = conditions: 10 µM
U251 CNS = conditions: 10 µM
PC-3 prostate = conditions: 10 µM
SK-MEL-5 melanoma = conditions: 10 µM
UACC-62 melanoma = conditions: 10 µM unless noted
LOX IMVI melanoma = conditions: 10 µM
SK-MEL-28 melanoma = conditions: 10 µM
MALME-3M melanoma = conditions: 10 µM

Compound	growth (DU-145 prostate) [%]	growth (K-562 leukemia) [%]	growth (MDA-MB-231 breast) [%]	growth (RXF 393 renal) [%]	growth (SF-268 CNS) [%]	growth (SF-295 CNS)	growth (SF-539 CNS)	growth (UACC-257 melanoma)	growth (M14 melanoma) [%]	growth (HCT-15 colon) [%]	growth (HT29 colon)	growth (SNB-75 CNS)	growth (SNB-19 CNS) [%]	growth (U251 CNS) [%]	growth (PC-3 prostate) [%]	growth (SK-MEL-5 melanoma) [%]	growth (UACC-62 melanoma) [%]	growth (LOX IMVI melanoma) [%]	growth (SK-MEL-28 melanoma) [%]	growth (MALME-3M melanoma) [%]
CC1=NN(c2ccccc2)C(=O)/C1=C\N1CC(=O)NC1=S	106	104	98.3	108	101	104%	109%	90.6%	103	107	103%	91.2%	101	98.3	93.6	101	97.1	98.4	112	
CCCCC1(CC)COC(CCC)OC1 (stereo not drawn)	102	106	106	101	98.6	119%	98.3%	101%	99.7	91.7	103%	99.1%	99.9	94.7	82	103	96.6	97.3	115	
CNc1nc(NC)c2cn[nH]c2n1	113	104	108	101	114	98.4%	103%		102	101		91.1%	106		91.9	97.8	102	98.3	115	
CCCC(=O)Nc1ccc2c(c1)CN1C(=O)c3ccccc3C1=N2	101	102	103	109	101	86.7%	89.6%	102%	113	98.3		104%	110	98.6	98.6	98.5		105	111	
Cc1ccc(C)n1-c1ccsc1C(=O)NNC(=O)CCl	105	96.3		101		103%	101%	91.3%	77.8	88.8	106%	112%		95.6	93.4	85.8		16.4	111	86.7
CNC(=S)NC(C)(C)C	108	103		112		104%	99.9%	92.7%	98.8	106	101%	146%		97	89.9	93.6	94	105	108	97.1
O=C1C=CC(=O)N1c1ccc(I)cc1Cl	110	114	107	110	126		97.1%	-2.76% (active)	95.1	99.9	100%	103%	98.4	99.5	75.7	102	104	101	107	
O=[N+]([O-])c1cccc2nsnc12	114	111	112	118	101		108%	87.8%	101	103	105%	96.7%	98.4	104	97.3	94.9	105	99.7	114	
Cc1nc2ccccc2c(C(=O)O)c1O	127	127	101	107	110		98.1%	96.7%		107	103%	98.3%	93.1	103	104	102	93.2	96.4	122	
COc1ccccc1C1OC2=Nc3cc(C)c(C)cc3NC2C1=O (stereo not drawn)	88	97.7		78.3		74.8%	91%	104%	84.2	80.8	93.1%	-13.2% (active)		53	82.5	78.3	76.2	72.3	106	80.2
CC(=O)OC(C(=O)O)c1ccccc1 (stereo not drawn)	106	108	105	112	101	113%	111%	106%	110	111	104%	116%	115	109	91	105	112	105	119	
O=S(=O)(O)C(Nc1ccccc1)c1ccccc1 (stereo not drawn)	110	87.6	99.1		107	107%	93.6%	140%	98.7	105	105%	71.9%	101	101	102	77.3	88.9		104	
CN(c1ccccc1)c1ncnc2c1ncn2C	108	103	109	122	97.5	109%	107%	87.9%	104	102	102%	92.8%	102	98.9	95.8	102	96.8	98.5	112	
OCCN(CCO)C(=S)S	111	111		113		101%	106%	79.6%		104	113%	129%		102	104	94.8	91.7	107	113	95.1
CCOC(=O)c1ccc(Nc2sc(C(=O)c3cccc([N+](=O)[O-])c3)c(N)c2C#N)cc1	29.2	16.1	45.9	15.8	44.4	-44.3% (active)	1.59% (active)	17.4%	24	32.3	8.29% (active)	-6.96% (active)	48.8	11.5	31.1	10.9	28.6	39.5	63.1	
CCCCCCCCCCCCCC(=O)Oc1ccc[nH]c1=O	103	90		113		97.1%	99%	84.3%	101	85.8	91.9%	110%		96.3	86.9	97.1	88.7	44.1	109	95.2
Cc1cc(OCCO)cc(C)c1Cl	117	118	114	134	109	130%	111%	110%	112	97.6	113%	124%	106	110	97.2	112	95.7		118	
O=c1[nH][nH]c(=O)c2cc([N+](=O)[O-])ccc12	126	98.9	106	109	111	117%	108%	110%	99.9	121	103%	83.4%	108	101	104	101	112	94.8	115	
